# Results published in PubChem BioAssay (NCI).
# Compounds without any hit were thinned out: in the full panel of roughly 83,000, 20% have a hit.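 Each cell line was grown in a 96-well plate and treated with one concentration of compound for 48 hours. Values below 10 were considered active.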 Active and inactive are the calls of the source.
# Test system: HCT-116 colon
# Experiment: NCI-60 one-dose screen, 48 h (100 = growth as untreated, 0 = no growth, -100 = all killed)
# Conditions: 10 µM unless noted
row,SMILES,growth
1,CN(c1cc2ncc(=O)[nH]c2cc1NC(N)=NCc1ccc(Cl)cc1)C1CCCCC1,24.9% (inactive)
2,O=C1/C(=C\c2ccc3nccnc3c2)SC(=S)N1CCc1ccc(O)cc1,94.8% (inactive)
3,Cc1ccc(C[P+](c2ccccc2)(c2ccccc2)c2ccccc2)cc1,2.21% (active)
4,COc1ccc(/C=N/C2=C(C#N)C(c3ccccc3)c3ccc4ccccc4c3O2)cc1 (stereo not given),10.3% (inactive)
5,COCCOc1cc2ncnc(N3CCN(c4cc(S(C)(=O)=O)c(C)cc4Cl)CC3)c2cc1OCCOC,103% (inactive)
6,C#COc1cccc(Nc2c(C#N)cnc3ncc(NC(=O)CCl)cc23)c1,-3.66% [6.25 µM] (active)
7,O=c1[nH]c(-c2ccccc2)nc2sc3cc(O)ccc3c12,92.5% (inactive)
8,CN1C(=O)/C(=C\c2nc([P+](c3ccccc3)(c3ccccc3)c3ccccc3)c(N3CCOCC3)o2)SC1=S,65.4% (inactive)
9,CC(C)Cn1cnc2c(=O)[nH]c(N)nc21,101% (inactive)
10,CCSc1nc2scc(C)c2c(=O)[nH]1,101% (inactive)
11,NC(N)=NCCCCCNc1noc(Cc2c[nH]c3cc(Br)ccc23)n1,77.2% (inactive)
12,Cc1[nH]c(C(=O)Nc2ccccc2OC2CCNCC2)c(Cl)c1Cl,4.55% (active)
13,O=C1NC(=O)C(Cc2ccc(OCc3ccc(-c4ccc(Cl)cc4Cl)cc3)cc2)S1 (stereo not given),38.6% (inactive)
14,Ic1ccc(OCCCCn2ccnc2)cc1,65.9% (inactive)
15,Cn1ccnc1C(=O)/C=C/c1ccc(CC(=O)Nc2cc(C(F)(F)F)cc(C(F)(F)F)c2)cc1,51.6% (inactive)
16,COc1cc2c(cc1OCCCN1CCN(CCCOc3cc4c(cc3OC)C(=O)N3CC(F)(F)C[C@H]3C=N4)CC1)N=C[C@@H]1CC(F)(F)CN1C2=O,62% (inactive)
17,COc1ccc2c(c1)c(-c1nc(-c3c[nH]c4ccncc34)cs1)cn2C,-88.3% (active)
18,Cc1nc2sc(C(=O)Nc3cccc(Br)c3)c(N)c2cc1C(O)c1ccccc1 (stereo not given),16.2% (inactive)
19,Nc1nc(-c2ccc(Cl)cc2)nc2c1sc(=S)n2-c1ccccc1,20.1% (inactive)
20,O=C(CSc1oc(-c2ccccc2)nc1S(=O)(=O)c1ccccc1)Nc1ccc(F)cc1,52.6% (inactive)

row,SMILES,growth
1,O=C1Nc2ccccc2/C1=C/c1nc2ccccc2c(=O)[nH]1,76.7% (inactive)
2,COc1ccc(C/C(C)=C(\c2ccc(Cl)cc2)c2ccc(OCCN3CCCCC3)cc2)cc1,100% (inactive)
3,O=C(N/N=C/c1ccc(Cl)cc1)c1[nH]c2ccc(Cl)cc2c1-c1ccccc1,7.64% (active)
4,Nc1n[nH]c2ccc([C@H]3[C@@H]4C5CCC(C5)[C@@H]4c4c(ccc5[nH]ncc45)N3S(=O)(=O)C3CC3)cc12 (stereo not given in full),4.97% (active)
5,CC/C(=C(/c1ccc(Cl)cc1)c1ccc(OCCN(C)C)cc1)c1ccc(Cl)cc1,56.7% (inactive)
6,Cn1cc(-c2nonc2-c2cn(C)c3ccccc23)c2ccccc21,11.6% (inactive)
7,Clc1ccc(/C=N\N=C\c2ccc(Cl)c(Cl)c2)cc1Cl,53.3% (inactive)
8,CCN(CC)CCCCCNc1cc(OC(=O)c2ccc(Cl)cc2)cc2cccnc12,83.6% (inactive)
9,CC(C)=CCCC(C)c1ccc(C)c2c1OCN(CCCCCO)C2 (stereo not given),68.6% (inactive)
10,N#Cc1nc(-c2ccc(Cl)cc2)oc1S(=O)(=O)N1CCN(c2ccc(F)cc2)CC1,78.7% (inactive)
11,COC(=O)[C@]12CCC(C)(C)C[C@H]1[C@H]1/C(=N/OCCc3nn[nH]n3)C[C@@H]3[C@@]4(C)CC[C@H](OC(C)=O)C(C)(C)[C@@H]4CC[C@@]3(C)[C@]1(C)CC2,24.7% (inactive)
12,COc1ccc(C(=O)C/C(=C\c2ccc(Cl)cc2)C(=O)NCc2ccccc2)cc1,82.5% (inactive)
13,Fc1ccc(CNc2c3ccccc3nc3ccccc23)c(F)c1,14.2% (inactive)
14,CC1OC(n2c3ccccc3c3c4c(c5c6ccccc6[nH]c5c32)C(=O)N(CCN2CCCC2)C4=O)CC(O)C1O (stereo not given),25.8% (inactive)
15,CCOC(=O)c1cc(C(=O)c2cc(OC)c(OC)c(OC)c2)n2ncccc12,11.8% (inactive)
16,Cc1ccc(-c2nc(N3CCCNCC3)c3oc(-c4ccc(C)cc4)nc3n2)cc1,27.5% (inactive)
17,O=C(CSC(=S)n1cnnc1)NC(=O)c1ccccc1,112% (inactive)
18,Cc1sc2nc(NCCc3c[nH]c4ccc(Cl)cc34)[nH]c(=O)c2c1C,24.5% (inactive)
19,CC(C)c1ccc(C(=O)Nc2sc3c(c2C(N)=O)CCC(=O)C3)cc1,-41.1% (active)
20,N#C/C(=C\c1c(-c2ccccc2)[nH]c2ccccc12)C(N)=O,76.9% (inactive)
